Assay outcomes from PubChem.
NOD2-RIPK2 inh: NOD2-RIPK2 binding disruptors in cells, primary screen, fluorescence, CHO cells, BLA complementation | CCF4 ratio | hit rate 0.38% among 360,000 | Receptor-interacting serine/threonine-protein kinase 2 (Homo sapiens), O43353 | inhibition, % at 4.98 µM; in the data active = inhibition above about 21%
GC-A act: GC-A stimulated cGMP production enhancers – HEK293 GC-A cells, cGMP TR-FRET, EC30 ANP, primary screen | 0% at EC30 ANP, 100% saturating ANP | activation, % at 10 µM | hit rate 0.14% among 370,000 | AID 1671463, 2021; in the data active = activation above about 40%
TLR9-MyD88 block: inhibitors of TLR9-MyD88 association in cells, primary screen, cell-based, CHO, BLA complementation, fluorescence; hit rate 0.21% among 340,000; CCF4 FRET ratio; AID 504734, 2011; inhibition, % at 4.98 µM; Toll-like receptor 9 (Homo sapiens) + Myeloid differentiation primary response protein …;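 active = inhibition above the mean over all tested compounds plus 3 SD, cut at about 21% in these data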
Neddylation inh: inhibitors of cullin neddylation, primary screen, biochemical, TR-FRET, uHTS, NAE and Ubc12; NEDD8-conjugating enzyme Ubc12 (Homo sapiens) + NEDD8-activating enzyme E1 regulatory …; inhibition, % at 25 µM; hit rate 0.58% among 360,000; in the data active = inhibition above about 36%
TLR4-MyD88 BLA: inhibitors of TLR4-MyD88 association in cells, primary screen, cell-based, HeLa CL3-4, BLA complementation, FRET ratio; inhibition, % at 8.4 µM; hit rate 0.18% among 200,000; HeLa CL3-4 TLR4/MyD88 BLA complementation; Toll-like receptor 4 (Homo sapiens) + Myeloid differentiation primary response protein …; AID 861, 2007; in the data active = inhibition above about 25%
GC-B act: human GC-B receptor activators, primary screen, HEK293 GC-B cells, cGMP TR-FRET, EC30 CNP. Atrial natriuretic peptide receptor 2 (Homo sapiens), P20594. 0% at EC30 CNP, 100% saturating CNP. activation, % at 10 µM. hit rate 0.11% among 370,000. AID 1920062, 2024;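 active = activation at 10 µM reaching about 35% in either raw or pattern-adjusted values, limit read from the data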
Target sequence (P20594 whole entry, looked up): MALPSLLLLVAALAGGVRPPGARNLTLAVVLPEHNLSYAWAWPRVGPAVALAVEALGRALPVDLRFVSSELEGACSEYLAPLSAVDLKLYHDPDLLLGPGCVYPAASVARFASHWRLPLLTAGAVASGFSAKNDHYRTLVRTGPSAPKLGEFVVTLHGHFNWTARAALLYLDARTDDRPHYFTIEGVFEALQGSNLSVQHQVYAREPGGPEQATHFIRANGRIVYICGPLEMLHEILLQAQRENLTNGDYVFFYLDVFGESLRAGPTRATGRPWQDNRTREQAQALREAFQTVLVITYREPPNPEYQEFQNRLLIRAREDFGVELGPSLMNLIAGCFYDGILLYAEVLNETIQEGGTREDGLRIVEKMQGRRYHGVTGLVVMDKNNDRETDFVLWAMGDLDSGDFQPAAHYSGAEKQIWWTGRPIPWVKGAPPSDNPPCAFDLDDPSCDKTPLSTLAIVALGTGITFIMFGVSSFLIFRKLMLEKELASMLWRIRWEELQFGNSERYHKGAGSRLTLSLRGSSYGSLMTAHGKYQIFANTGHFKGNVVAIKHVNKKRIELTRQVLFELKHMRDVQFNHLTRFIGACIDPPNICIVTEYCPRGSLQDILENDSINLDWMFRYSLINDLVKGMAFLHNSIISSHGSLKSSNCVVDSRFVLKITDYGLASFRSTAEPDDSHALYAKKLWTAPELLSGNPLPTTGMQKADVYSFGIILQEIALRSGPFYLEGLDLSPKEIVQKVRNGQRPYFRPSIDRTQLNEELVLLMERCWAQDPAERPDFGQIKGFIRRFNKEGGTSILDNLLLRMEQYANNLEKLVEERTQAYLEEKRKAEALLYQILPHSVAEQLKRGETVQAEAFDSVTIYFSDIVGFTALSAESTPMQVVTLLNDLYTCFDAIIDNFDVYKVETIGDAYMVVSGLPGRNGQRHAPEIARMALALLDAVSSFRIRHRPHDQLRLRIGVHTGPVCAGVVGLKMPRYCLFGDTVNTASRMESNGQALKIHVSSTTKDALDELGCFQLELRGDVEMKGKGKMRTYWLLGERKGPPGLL
NOD2-RIPK2 conf: NOD2-RIPK2 binding disruptors, retest, confirmation, fluorescence, CHO cells, BLA complementation, triplicate; shares compounds with NOD2-RIPK2 inh; CCF4 FRET; inhibition, % at 4.98 µM; hit rate 70% among 1,200; AID 624370, 2012;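 active = mean inhibition across replicates above a set limit taken from the earlier primary screen, cut at about 21% in these data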
NOD2 BLA counter: NOD2-RIPK2 counterscreen BLA reporter activity. CHO BLA reporter, CCF4 FRET ratio. hit rate 57% among 1,200. shares compounds with NOD2-RIPK2 inh. inhibition, % at 4.98 µM. AID 624371;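 active = mean inhibition above the low-control mean inhibition plus three low-control SD, cut at about 11% in these data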
A number is an active result; 0 = inactive; - = not tested or not shown. Sampled rows, rich in hits. Any-hit rate of the full collection: about 1.2%.

SMILES | NOD2-RIPK2 inh | GC-A act | TLR9-MyD88 block | Neddylation inh | TLR4-MyD88 BLA | GC-B act | NOD2-RIPK2 conf | NOD2 BLA counter
COc1ccc(C(=O)N/N=C/c2sc3ccccc3c2O)cc1 | 21.8 | - | 0 | 0 | 0 | - | 0 | 0
COc1ccc(C2C=C(c3ccc(Cl)cc3)Nc3nc(NC(C)=O)nn32)cc1 (configuration not stated) | - | - | - | - | 0 | - | - | -
Cc1c(C(=O)Nc2ccccc2)c2ccc(C(F)(F)F)cc2n1O | 34.2 | 0 | - | 0 | - | 0 | 28.3 | 0
Cc1nn(CCC(=O)NNC(=O)Nc2ccccc2F)c(C)c1[N+](=O)[O-] | - | 0 | - | - | - | 0 | - | -
O=C1/C(=C\c2cccc(O)c2O)SC(=S)N1Cc1ccccc1 | 0 | 0 | 0 | 0 | - | 0 | - | -
O=C(CCC(=O)Nc1ccccc1)NNC(=O)CCc1ccccc1 | 0 | 0 | 0 | 0 | 0 | 0 | - | -
N#C/C(=C\Nc1ccc2cn[nH]c2c1)c1nc(-c2ccccc2)cs1 | 0 | 0 | 0 | 0 | 0 | 0 | - | -
COc1ccc(C2=CC(=O)N(Nc3ccccc3)C2=O)cc1 | 42.2 | 0 | - | 0 | 0 | 0 | 55.4 | 0
COc1ccc(/C=C2\CCC(C3CCCC3)C2=O)c(OC)c1 (configuration not stated) | 0 | 0 | 0 | 0 | - | 0 | - | -
O=[N+]([O-])c1c(NCCCO)cc(Sc2nc3ccccc3s2)c2nonc12 | 91.9 | - | 40.0 | 0 | 0 | - | 81.8 | 29.3
CC(C)c1nnc(NC(=O)CCS(=O)(=O)c2nc(-c3cccs3)cc(C(F)(F)F)n2)s1 | 40.9 | 0 | 0 | 0 | 0 | 0 | 0 | 0
COc1ccc(/C=C/c2nc3ccccc3c(=O)o2)cc1 | 0 | 0 | 0 | 0 | - | 0 | - | -
CC1=CC(=O)C(C(C)C)=C/C1=N/OS(=O)(=O)c1ccccc1 | 58.9 | 0 | 0 | 0 | - | 0 | 36.5 | 0
O=C(CCc1ccccc1)Nc1ccccc1 | 35.5 | 0 | 0 | 0 | 0 | 0 | 0 | 0
COc1ccc(Cc2ccccc2C(=O)O)cc1 | 0 | 0 | 0 | 0 | - | 0 | - | -
Cc1cc(C(F)(F)F)c2c(N)c(C(=O)NCc3ccc(Cl)cc3)sc2n1 | 23.5 | 0 | - | 0 | - | 0 | 23.1 | 21.3
Cc1ccccc1-c1nc(CS(=O)CC(=O)NCc2ccccc2)c(C)o1 (configuration not stated) | 0 | 0 | 0 | 0 | 0 | 0 | - | -
C=CCN1[C@H](CC(C)C)COc2cc(N3CCCC3)ccc2S1(=O)=O | - | 0 | - | - | - | 0 | - | -
Cc1ccc(NC(=O)[C@@H]2CC(=O)O[C@@H]2c2ccccc2)c(C)c1 | - | 0 | - | - | - | 0 | - | -
CCOC(=O)C1=CC[C@@H](c2ccccc2)N(S(=O)(=O)c2ccc(C)cc2)[C@H]1C#N | 44.1 | 0 | - | 0 | - | 0 | 0 | 0
Cc1c(NC(=S)NC(NC(=O)C(C)(C)C)C(Cl)(Cl)Cl)c(=O)n(-c2ccccc2)n1C (configuration not stated) | 25.2 | 0 | 0 | 0 | 0 | 0 | 0 | 0
Cc1ccc(-n2c(SCC(=O)NN=Cc3ccc(-c4ccccc4)cc3)nnc2-c2ccccc2)cc1 | - | 0 | - | - | - | 0 | - | -
Cc1ccc(O)c(C2=Nc3ccccc3N=C(c3ccco3)C2)c1 | 23.2 | 0 | 0 | 0 | 0 | 0 | 0 | 46.3
Cn1c2ccccc2c2cc(/C=N/NC(=O)c3cc(O)cc(O)c3)ccc21 | 0 | 0 | 0 | - | - | 0 | - | -
COC(=O)c1cccc(-n2sc3ccccc3c2=O)c1 | 40.4 | 0 | 0 | 0 | - | 0 | 36.4 | 13.3
SMILES | NOD2-RIPK2 inh | GC-A act | TLR9-MyD88 block | Neddylation inh | TLR4-MyD88 BLA | GC-B act | NOD2-RIPK2 conf | NOD2 BLA counter
O=C(Nc1ccccc1SC(=O)c1ccccc1)c1ccccc1 | 0 | 0 | 0 | 0 | - | 0 | - | -
CCn1c(=O)n2n(c1=O)[C@]1(C=C(C)C2)CN(Cc2ccc(OC)cc2OC)C(NC(=O)c2ccccc2)=N1 | - | 0 | - | - | - | 0 | - | -
Cc1ccc(NC(=O)C2=C(c3ccccc3)S(=O)(=O)CCS2(=O)=O)cc1 | 55.5 | 0 | 0 | 0 | 0 | 0 | 77.7 | 0
COc1ccc(C2C(C(=O)NCCCN3CCOCC3)c3ccccc3C(=O)N2c2ccc(OC)cc2)cc1 (configuration not stated) | 23.6 | 0 | 0 | 0 | 0 | 0 | 0 | 0
OCCN=C1CCCc2c1[nH]c1ccc(Cl)cc21 | 0 | 0 | 0 | 0 | - | 0 | - | -
O=[N+]([O-])/C=C/c1cn(Cc2ccc(Cl)cc2)c2ccccc12 | 21.1 | 0 | 0 | 0 | 0 | 0 | 37.6 | 0
O=c1c2ccc(F)cc2sn1-c1ccccc1 | 36.4 | 0 | 0 | 0 | - | 0 | 46.0 | 0
CCOc1ccc(C(=O)Nc2nnc(S(=O)(=O)Nc3ccccc3C)s2)cc1 | 24.2 | 0 | 0 | 0 | - | 0 | 0 | 0
Cc1[nH]nc(-c2cccnc2)c1N=NN(C)C | 36.5 | 0 | 0 | 0 | - | 0 | 0 | 0
O=c1c(O)c(-c2ccccc2)oc2cc(O)ccc12 | 24.6 | 0 | - | 0 | - | 0 | 32.1 | 29.4
COc1ccc2oc(C(=O)OCC(=O)Nc3ccccc3)c(C)c2c1 | 0 | 0 | 0 | - | - | 0 | - | -
Clc1cccc(Cl)c1CSc1nnc(CN2CCOCC2)n1-c1ccccc1 | 0 | 0 | 0 | 0 | 0 | 0 | - | -
CCN1CCN(c2cc(C)c3cc(NC(=S)N4CCOCC4)ccc3n2)CC1 | 0 | 0 | 0 | 0 | 0 | 0 | - | -
COc1ccc(-c2ccc(CCC(=O)O)o2)cc1 | 0 | 0 | 0 | 0 | 0 | 0 | - | -
COC(=O)[C@]12C[C@H](CC(=O)N3CCN(C(=O)C4CC4)CC3)C(=O)N(CCc3ccc(OC)c(OC)c3)C1=C[C@H](C(C)(C)C)O[C@@H]2C | - | 0 | - | - | - | 0 | - | -
Cc1ccnc(N/C=C(\C#N)c2nc(-c3cccc(Br)c3)cs2)c1 | 27.0 | 0 | 0 | 0 | 0 | 0 | 30.0 | 29.7
CCS(=O)(=O)Nc1ccc(C(=O)OC)cc1 | 0 | 0 | 0 | 0 | 0 | 0 | - | -
CC1=CC(=O)C=C(C)C1=NOS(=O)(=O)c1ccccc1 | 26.5 | 0 | 0 | 0 | 0 | 0 | 31.0 | 0
COc1ccc(C=NNc2ccc([N+](=O)[O-])cn2)cc1 | 0 | 0 | 0 | 0 | - | 0 | - | -
C[C@H](CO)N1C[C@H](C)[C@@H](CN(C)S(=O)(=O)c2ccccc2)Oc2c(NS(=O)(=O)c3ccccc3)cccc2C1=O | 0 | 0 | 0 | 0 | - | 0 | - | -
COCCCNc1c2c3c(cccc3[nH]c1=O)C(=O)c1ccccc1-2 | 32.3 | 0 | 0 | 0 | 0 | 0 | 37.4 | 41.1
CC(=O)NC(c1ccccc1)c1c(O)ccc2ccccc12 (configuration not stated) | 0 | 0 | 0 | 0 | 0 | 0 | - | -
O=C(NCc1ccco1)c1cccn2c(=O)c3cc4ccccc4cc3nc12 | - | - | - | - | 0 | - | - | -
Nc1nc2ncccn2c1-c1ccc(C(F)(F)F)cc1 | 25.4 | 0 | - | - | - | 0 | 27.7 | 34.5
